Screening data: PubChem, National Center for Advancing Translational Sciences (NCATS)
Hits are enriched below; roughly 7.9% of the tested compounds scored in any of these assays.
HT1080 IDH1KD tx: HT-1080 IDH1 knockdown cell toxicity (counter line). 2% of 360,000 active. AID 686971. HT-1080 IDH1 knockdown viability, ATP luminescence, 48 h. Potency, µM (top dose mostly 46.1 µM), for the others: top-dose activity, negative = toxicity, usual class: cytotoxic;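 further: 0% = DMSO wells and -100% = cell-free medium wells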
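After a 2 h attachment period, IDH1KD HT-1080 cells took pin-transferred compound for 48 h at 37 °C; ATP-based luminescence after 10 min room-temperature reagent incubation reported viability.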
KB-V1 cytotox: KB-V1 MDR subline cytotoxicity; Potency, µM (highest dose often 46.1 µM), most hits filed as cytotoxic; KB-V1 MDR cells viability, CellTiter-Glo, 72 h; 3.4% of 400,000 active; further: on the % scale 0 is the no-effect control and ±100 the full control effect; nearly all actives have a fitted effect of over 60% in size
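Luminescent ATP read-out (CellTiter-Glo, 10 min) measures survival of drug-selected KB-V1 MDR cells after 72 h, 37 degrees C compound exposure. Medium: phenol-red-free DMEM, 10% FBS. Values from fitted concentration-response curves.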
HT1080-NT tox: kills 2HG-producing HT-1080-NT fibrosarcoma cells; HT-1080-NT fibrosarcoma viability, CellTiter-Glo ATP luminescence, 48 h; Potency, µM (doses to about 46.1 µM), for the others: top-dose activity, negative = less viability, usual class: cytotoxic; 1.6% of 360,000 active;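 further: NT is the 2HG producing partner of a matched IDH1 knockdown line; 0% = DMSO-treated cells and -100% = media-only wells without cells; nearly all actives have a fitted effect of over 55% in size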
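Read-out is CellTiter-Glo luminescence after 10 minutes at room temperature, following 48 hours' compound treatment of HT-1080-NT cells (750 cells/well, RPMI, 5% FBS, 37 degrees C).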
KB-3-1 tox: KB-3-1 parental cell cytotoxicity. AID 1347075. Potency, µM (titrated, usually from 46.1 µM), hits mostly cytotoxic. KB-3-1 viability, CellTiter-Glo ATP luminescence, 72 h. 1.4% of 400,000 active; further: on the % scale 0 is the no-effect control and ±100 the full control effect; nearly all actives have a fitted effect of over 60% in size
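Cytotoxicity measured as CellTiter-Glo luminescence after 72 h at 37 C. Compound titrations were pinned onto drug-naive KB-3-1 parental adenocarcinoma cells grown in DMEM with 10% FBS, and normalized data fitted to concentration-response curves.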
SW480 rerep: DNA re-replication induction in SW480 cells. Potency, µM (top dose mostly 46.1 µM), for the others: at the top dose re-replication activation, usual class: activators. 1.8% of 340,000 active. SW480 DNA re-replication, Hoechst DNA content imaging, 48 h. AID 624297; further: % of control where 0% means no effect; nearly all actives have a fitted effect of over 55% in size
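First, 250 cells per well were seeded. Next, compound or vehicle (23 nL) was pinned in, plates sat 48 hr at 37 C. Finally Hoechst was added for 40 min before fluorescence scanning.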
MCF10A rereplic: DNA re-replication induction in MCF 10a cells; MCF 10A DNA re-replication, Hoechst nuclear intensity, 48 h; Potency, µM (highest dose often 46.1 µM), inactives show top-dose activity, positive = re-replication, hits mostly activators; 2.9% of 350,000 active; further: % of control where 0% means no effect; nearly all actives have a fitted effect of over 50% in size
The depositor's hits bear a star; i = inactive; ? = inconclusive; . = not tested or not shown; [ ] = remark or other dose. The call rests on the fitted dose curve; in most records, active means well fitted curve in the direction sought with a large enough effect; inconclusive means small, poorly fitted or top-dose-only effect, or another doubt; inactive means no such curve, though single readings can be large; an effect the other way counts as inactive or inconclusive. Potency means the concentration at half of the fitted maximal effect.

SMILES | HT1080 IDH1KD tx | KB-V1 cytotox | HT1080-NT tox | KB-3-1 tox | SW480 rerep | MCF10A rereplic
O=C(c1ccco1)N1N=C(c2ccco2)CC1c1ccc(Cl)cc1Cl (centres undefined) | ? | i | ? | ? | ? | 23µM*
O=S(=O)(NCc1ccncc1)c1ccc(S(=O)(=O)NCC2CCCO2)cc1 (centres undefined) | 9% | i | 0% | 23µM* | 19% | 6.5µM*
CC(=O)NC1=C(NC2CCS(=O)(=O)C2)C(=O)c2ccccc2C1=O (centres undefined) | -9% | i | -10% | ? | 18µM* | ?
Cc1cc2c(cc1C)C(c1ccccc1OC(C)C)CC(=O)N2 (centres undefined) | 2.3µM* | ? | 4.1µM* | 5.8µM* | 5.2µM* | 1.5µM*
COc1ccc2c(c1)c(C)cc[n+]2Cc1ccccc1 | 23µM* | i | 15µM* | 8.2µM* | -12% | 0%
Cc1noc(C)c1COc1cccc(C(=O)OCC(=O)N2CC(=O)Nc3ccccc32)c1 | 1.8µM* | ? | ? | 1.5µM* | 9.2µM* | 1.8µM*
Cc1cccc(-n2cc(CN(C)Cc3nccn3C)c(-c3cccc(F)c3)n2)c1 | ? | i | ? | i | 18µM* | ?
COc1ccc(-c2ccnc(SCC(=O)c3ccc(OC)c(OC)c3)n2)cc1 | 0% | 16µM* | 7% | i | 7% | -1%
Oc1ccc(-c2nnc(SCc3ccccc3)o2)cc1 | -9% | i | -1% | i | 24% | ?
COc1ccc(C=CC(=O)c2ccc(OCc3ccccc3)c(OC)c2)cc1OC | ? | ? | -14% | i | . | .
COc1ccc2cc(C(c3nnnn3CCc3ccccc3)N3CCCC(C)C3)c(=O)[nH]c2c1 (centres undefined) | -2% | 18µM* | 1% | i | 9% | -37%
Clc1ncnc2scc(-c3ccccc3)c12 | 8% | i | 0% | i | 1% | 0%
COc1cccc(N/C(SC)=C(/C#N)C(=O)NCc2cccs2)c1 | -10% | ? | -4% | i | 8% | 1%
CCC1(C)Cc2c(sc3nc(SC)n(-c4ccc(C)cc4)c(=O)c23)CO1 (centres undefined) | . | i | . | i | . | .
Oc1ccc2sc(-c3ccccc3O)c(-c3ccc(OCCN4CCCCC4)cc3)c2c1 | 16µM* | i | ? | ? | . | .
Cn1c(=O)c2c(nc(SCCN3CCCCC3)n2Cc2ccc(Cl)cc2)n(C)c1=O | -19% | i | ? | i | 20% | 0%
COC(=O)CSc1nc(C)cc(C(F)(F)F)c1C#N | 3% | i | 0% | i | 1% | 0%
CCOC(=O)c1cc(CC)sc1NC(=O)c1ccc(N2CCOCC2)c([N+](=O)[O-])c1 | 5% | i | 0%[9.24 µM] | i | -3% | 27%
COC(=O)c1cnc(Nc2nc(C(N)Cc3ccc(OC)cc3)cs2)nc1C(F)(F)F (centres undefined) | ? | i | 23µM* | i | . | .
O=C(Cc1ccc(Cl)cc1)NN1C(=O)c2ccccc2C1=O | 11% | i | 15% | i | -3% | 0%
Cc1cccc(N(C)C(=O)c2coc(=O)c3ccccc23)c1 | -3% | i | -1% | i | -2%[9.22 µM] | -3%
O=C(CN(CCN1CCOCC1)C(=O)Cn1nnc(-c2ccc(F)cc2)n1)NC1CCCCC1 | -3% | i | 10% | i | 0% | -12%
CC1CN(C2=NC(=O)/C(=C3/C(=O)N(Cc4ccc(F)cc4)c4ccccc43)S2)CC(C)O1 (centres undefined) | 14% | i | 4% | i | -1% | 1%
Cc1ccc(C(=O)c2sc3c(c2N)c(=O)[nH]c(=O)n3CCc2ccccc2)cc1 | 5% | ? | 9% | i | ? | 9.2µM*
